Results reported in ChEMBL document CHEMBL4513216, “Probing the Open Global Health Chemical Diversity Library for Multistage-Active Starting Points for Next-Generation Antimalarials” (ACS Infect Dis, 2020).
Screen size: about 65,000 compounds; about 2,100 (3.2%) showed an effect of 50% or more. The median lay at about -52%. What follows is part of a selection rich in strong results, with near analogues and random picks from the rest.

System: Plasmodium falciparum
Experiment: Screen against P. falciparum Asexual Blood Stage (ABS), at 5uM
Assay type: functional, Dd2
Details: tested at 5 uM

Structure (SMILES)	INHIBITION [%]
Cc1cc(C)nc(N2CCC(OCCN3CCCCC3)C2)n1 (stereo unspecified)	13.3
O=C(CCc1ccsc1)NC1CCN(c2cccc(F)c2)CC1	-55.7
Cc1ccc2cccc(S(=O)(=O)N(C)CC3CCN(C)C3)c2n1 (stereo unspecified)	37.8
CN(Cc1ccoc1)C(=O)C1(Oc2ccc(Cl)cc2)CCNCC1	66.9
CC(NC(=O)NCCCn1cncn1)c1ccncc1 (stereo unspecified)	-85.1
CC(C)c1noc(CCC(=O)N2CCSCC2)n1	-159
CCC(Nc1ccc(CCN2CCCCC2)cc1)C(N)=O (stereo unspecified)	1.58
Cc1ccc2nc(C3CCCN3Cc3scnc3C)[nH]c2c1 (stereo unspecified)	-84.1
Cn1cc(N2CC3(CCN(Cc4ccoc4)CC3)OCC2=O)cn1	-50.3
CN(Cc1ccsc1)C(=O)c1cc2c([nH]c1=O)CCCC2=O	-198
O=C(NCC1CCN(Cc2cc3ccccc3[nH]2)C1)C1CCCCC1 (stereo unspecified)	8.98
Cc1cnn(CCNCc2csc(-c3ccc(C)o3)n2)c1	-32.6
Cc1nc(CN2CC[C@@H](OCC3CC3)[C@@H]2Cc2cccnc2)cs1	6.96
CC(Cn1ccnc1)NC(=O)NCCc1cccnc1 (stereo unspecified)	30.9
c1cnc2c(c1)cc([C@H]1CCCO1)n2CCN1CCCCC1	25.8
COCCN1C(=O)[C@]2(CC[C@@H]3CN(Cc4ccccc4F)C[C@@H]32)N=C1C	-37.9
CN1CCOC(CNCCOc2ccc(C#N)cc2)C1 (stereo unspecified)	-41.7
CCc1cc(N2CCCNCC2)n2nc(C)c(C)c2n1	54.5
CCN(CC)CC1CN(Cc2ccco2)Cc2nccn2C1 (stereo unspecified)	-52.4

Structure (SMILES)	INHIBITION [%]
CCCc1cc(N2CCC(NC3CCC(O)CC3)CC2)nc(C)n1 (stereo unspecified)	-161
O=C1C(N2CC[C@@H](O)C2)CCCN1Cc1cccc(C(F)(F)F)c1 (stereo partly specified)	-51.6
Cc1cc(C(=O)N2CCN(c3nc4c(C(C)C)cccc4s3)CC2)on1	35.8
c1coc(-c2nc(CN3CCCC(Cn4cncn4)C3)cs2)c1 (stereo unspecified)	-19.5
CCCc1nc(N2CCCCCC2)c2c(n1)c(C)nn2CC	22.2
CN(C)C(=O)C1CCCN(C(=O)c2ccccc2-n2cc(CN)cn2)C1 (stereo unspecified)	25.8
COCC(=O)N1C[C@H]2CCC[C@@]2(COC)C1	-47.2
CO[C@H]1CN(C(=O)c2cn3cc(C)ccc3n2)CC[C@@]12CCCO2	-142
CC(C)c1nc(CN2CCCC2CN2CCCC2)cs1 (stereo unspecified)	68
CCOC1COC2(CCN(c3ccccn3)CC2)C1 (stereo unspecified)	-0.961
CCc1nccn1CC(=O)Nc1cccc(N2CCCC2)c1	-50.9
Cc1cc(C(=O)N2CCCC(N3CCCCCC3)C2)nn1C(C)(C)C (stereo unspecified)	55.5
Cc1ccc(CNCc2c[nH]nc2C(C)(C)C)c(OC2CCOC2)c1 (stereo unspecified)	57
O=C1CCCC2(CCN(C(=O)c3cnccn3)CC2)N1	-96.5
COCC(=O)N1CCC2(CC1)CN(c1ccccn1)CCO2	-89.8
CSc1ccc(CN(C)C(=O)c2cc3c([nH]c2=O)CCCC3=O)cc1	-31.6
Cc1nc(-n2cnnc2)ccc1-c1cccc2c1CCNC2	68.7
Cc1cc(-c2cnc(N3CCC(O)CC3)nc2C(C)C)on1	13.7
Cc1cc(-c2nn3c(C(C)C)nnc3s2)on1	-33

Structure (SMILES)	INHIBITION [%]
CC(C)CN1CCCC1c1ccc(C(=O)Nc2cc[nH]n2)s1 (stereo unspecified)	44.6
CCn1nc2c(cc1=O)CN(CC(=O)Nc1nncs1)CC2	-35
CCN1CCN2CCCN(S(=O)(=O)c3ccc(C)cc3C)C2C1=O (stereo unspecified)	64.3
CN(C)c1ncccc1CNC(=O)N1CCCC1CN1CCCC1 (stereo unspecified)	-122
O=C1CCCN1CC1CN(CC2CCOCC2)Cc2nccn2C1 (stereo unspecified)	-87
O=C(NC1CCC1)C1=NOC2(CCN(Cc3ccco3)C2)C1 (stereo unspecified)	-31.3
COC1CCCN(Cc2cc(O)c3cc(C)cc(C)c3n2)C1 (stereo unspecified)	-88.5
Cc1ccc(CN2Cc3nnn(C)c3C(COCC3CC3)C2)s1 (stereo unspecified)	-90.4
COCC(=O)Nc1ccnn1-c1ccc(Cl)cc1	68.3
CNc1nc(N2CCN(Cc3ccsc3)C(CCO)C2)nc2c1CCC2 (stereo unspecified)	55.7
Cc1csc(CCCNC(C)CC(=O)Nc2cccc(C)c2C)n1 (stereo unspecified)	50.9
Cc1cc(C(=O)NCc2ccc(N3CCN(C)CC3)nc2)c(C)s1	-56.2
CCc1c(C)sc2ncnc(N3CC[C@@H](N4CCOCC4)[C@H](O)C3)c12	-2.01
CN1CCC2(CCN(S(=O)(=O)c3ccc(-c4cnco4)s3)CC2)C1	68.4
CN(C)C(=O)CN1CCCC(c2nccnc2-c2cccc(Cl)c2)C1 (stereo unspecified)	6.94
CN(Cc1cccc(CCN)c1)Cc1cccc2ncccc12	60.4
COCCN1CCO[C@@H]2CN(C(=O)Cc3ccc(F)cc3)CC[C@@H]2C1	12
N#Cc1cccc(OCCN2CCCC2C(=O)NCC(F)(F)F)c1 (stereo unspecified)	1.9
